Cycloheximide cs = counter-screen for Shiga toxin inhibitors: cycloheximide protein synthesis inhibition. cell reporter, cycloheximide protein synthesis inhibition counterscreen. max response, %. hit rate 12% among 300,000; in the data active = max response mostly above about 13%, no sharp cut-off; inactive = mostly below about 14%; also: read at 38.3 µM for the half of the compounds with a filed dose; 0% is about no effect
Shiga inhibitor = Shiga toxin inhibition; inhibition, % at 38.7 µM; hit rate 9.2% among 290,000; Vero cells, Shiga toxin protein synthesis inhibition reporter; in the data active = inhibition mostly above about 28%, no sharp cut-off; inactive = mostly below about 43%; also: 0% is about no effect
VACV mCherry inh = vaccinia inhibition (mCherry reporter); Vaccinia virus mCherry reporter infection, fluorescence; hit rate 0.63% among 310,000; Potency, µM (top dose mostly 36.5 µM), inactives show at the top dose activity change, negative = inhibition, actives largely listed as inhibitors; calls by dose curve; tested in A549 cells; also: potency is read from the fitted curve at half-maximal effect; % is scaled to controls: 0 for no effect and ±100 for the full control effect; nearly all actives have a fitted effect of over 35% in size
VACV Venus inh = inhibitors of vaccinia virus (Venus reporter) | Vaccinia virus Venus reporter expression, fluorescence | Potency, µM (doses to about 36.5 µM), inactives show at the top dose activity change, negative = inhibition, usual class: inhibitors | hit rate 0.46% among 330,000 | AID 720580; calls by dose curve; tested in A549 cells; also: potency is read from the fitted curve at half-maximal effect; % is scaled to controls: 0 for no effect and ±100 for the full control effect; nearly all actives have a fitted effect of over 30% in size
MARV entry inh = blocks Marburg virus binding to or entry into cells; Marburg virus pseudotyped entry inhibition, cell reporter; Potency, µM (titrated, usually from 37.8 µM), inactives show top-dose activity change, negative = inhibition, actives largely listed as inhibitors; hit rate 1.8% among 300,000; calls by dose curve; tested in HEK293 cells; also: potency is read from the fitted curve at half-maximal effect; % is scaled to controls: 0 for no effect and ±100 for the full control effect
Lassa entry inh = Lassa virus entry inhibition. Lassa virus pseudotype entry inhibition, cell reporter. Potency, µM (top dose mostly 37.9 µM), for inactives: at the highest dose activity change, negative = inhibition, usual class: inhibitors. hit rate 1.2% among 300,000. AID 540256; calls by dose curve; tested in HEK293 cells; also: potency is read from the fitted curve at half-maximal effect; % is scaled to controls: 0 for no effect and ±100 for the full control effect; nearly all actives have a fitted effect of over 50% in size
Active calls of the source: *; [ ] = dose if it differs, or a comment. Many of the other results were omitted from the sample, so hits are more common in it than they were.

How did O=S(=O)(Nc1cccc(-c2ccc(N3CCCCCC3)nn2)c1)c1cccc(F)c1 do in these assays?
Cycloheximide cs: 39.8*; Shiga inhibitor: 115.7*; VACV mCherry inh: -22.2%; VACV Venus inh: -16.4%; Lassa entry inh: 11.2%[46.1 µM]

How did CNS(=O)(=O)c1cn(CC(=O)Nc2ccc(OC)c(Cl)c2)cc1S(=O)(=O)NC do in these assays?
VACV mCherry inh: -15.8%; VACV Venus inh: -10.7%; Lassa entry inh: 21.6%[46.1 µM]

How did O=C(Nc1ccccc1)ON=C1c2ccccc2-c2ccccc21 do in these assays?
Cycloheximide cs: 19.2; Shiga inhibitor: 66.8; VACV mCherry inh: inactive; VACV Venus inh: -9.7%; MARV entry inh: inconclusive; Lassa entry inh: 11.4%

What do the screens show for `O=C(CS(=O)(=O)c1ccccc1)Nc1ccccn1`?
Cycloheximide cs: -2.6; Shiga inhibitor: -20.5; MARV entry inh: 4.0%; Lassa entry inh: -1.3%

Results for CN(C)S(=O)(=O)N1CCC(Oc2ccc(C(=O)N3CCCCCCC3)cc2)CC1 ?
Cycloheximide cs: 62.1*; Shiga inhibitor: 116.6*; VACV mCherry inh: -23.0%; VACV Venus inh: -23.7%; MARV entry inh: -6.7%; Lassa entry inh: -19.2%

How did CCC(=O)c1ccc(OC)c(OC)c1 do in these assays?
Cycloheximide cs: 1.9; Shiga inhibitor: -15.9; VACV mCherry inh: 3.5%; VACV Venus inh: -9.3%

Results for Cc1ccc(Nc2cc(C)nc(NCc3ccccc3)n2)cc1 ?
Cycloheximide cs: -1.0; Shiga inhibitor: -4.7; VACV mCherry inh: inconclusive; VACV Venus inh: inconclusive; MARV entry inh: 8.2µM*; Lassa entry inh: 25.9µM*

How did O=[N+]([O-])c1ccc(/C=N/NC(=S)Nc2ccccc2F)o1 do in these assays?
Cycloheximide cs: 34.4*; Shiga inhibitor: 21.1; VACV mCherry inh: -13.8%; VACV Venus inh: -11.0%; MARV entry inh: 20.2%; Lassa entry inh: inconclusive

How did Cc1cccc(-c2cc3nc(C)c(C)c(NCCCn4ccnc4)n3n2)c1 do in these assays?
Cycloheximide cs: 16.0; Shiga inhibitor: 27.0; VACV mCherry inh: -26.8%; VACV Venus inh: inconclusive; MARV entry inh: inconclusive; Lassa entry inh: -27.2%[46.1 µM]

What do the screens show for `Nc1ccc2c(c1)C/C(=C/c1ccco1)C2=O`?
Cycloheximide cs: 56.0*; Shiga inhibitor: 123.1*; VACV mCherry inh: inconclusive; VACV Venus inh: -4.5%; MARV entry inh: inconclusive; Lassa entry inh: 1.2%

What do the screens show for `CC(C)Nc1oc(-c2cccc3ccccc23)nc1C#N`?
Cycloheximide cs: 30.0*; Shiga inhibitor: 84.3*; VACV mCherry inh: -10.8%; VACV Venus inh: -20.7%; MARV entry inh: -1.7%; Lassa entry inh: 9.9%

How did CCN(CC)C(=S)SCC(=O)c1c(C)[nH]c2ccccc12 do in these assays?
Cycloheximide cs: 15.4*; Shiga inhibitor: 22.3; VACV mCherry inh: -17.2%; VACV Venus inh: -22.7%; MARV entry inh: inconclusive; Lassa entry inh: -0.4%

What do the screens show for `Cc1cccc(NC(=O)CN2C(=O)C3(SCC(=O)N3c3ccccc3)c3ccccc32)c1` (stereo not drawn)?
VACV mCherry inh: -13.3%; VACV Venus inh: -9.0%; Lassa entry inh: 31.4%[46.1 µM]

How did COC(=O)c1c(C)[nH]c(C=Nc2ccc(OC)cc2)c1C do in these assays?
Cycloheximide cs: -2.8; Shiga inhibitor: -3.9; VACV mCherry inh: inactive; VACV Venus inh: -7.4%; MARV entry inh: inconclusive; Lassa entry inh: -2.1%[46.1 µM]

What do the screens show for `CCn1cc(C(=O)N2CCN(c3cccc(Cl)c3)CC2)c(=O)c2cc(S(=O)(=O)N3CCOCC3)ccc21`?
VACV mCherry inh: -9.1%; VACV Venus inh: -7.9%; MARV entry inh: inconclusive; Lassa entry inh: -14.7%[46.1 µM]

What do the screens show for `CCOC(=O)Cc1nc2ccccc2[nH]1`?
Cycloheximide cs: -0.7; Shiga inhibitor: 16.9; MARV entry inh: 17.7%; Lassa entry inh: 4.0%

How did CC(C)c1ccc(NC(=S)Nc2ccc3[nH]c(=O)[nH]c3c2)cc1 do in these assays?
Cycloheximide cs: 13.9; Shiga inhibitor: 23.8*

How did CCOc1ccc(C(=O)C2CCN(CC(=O)Nc3ccccc3N3CCOCC3)CC2)cc1 do in these assays?
Cycloheximide cs: -0.3; Shiga inhibitor: -15.4; VACV mCherry inh: -18.2%; VACV Venus inh: inconclusive; MARV entry inh: inconclusive; Lassa entry inh: 18.3µM*

Results for Cc1cc(C)c2nc(NCc3ccccc3O)sc2c1 ?
Cycloheximide cs: 22.0*; Shiga inhibitor: 113.9*

Results for Cc1ccc(C)c(N(CC(=O)Nc2ccc(-c3nc4ccc(C)cc4s3)cc2)S(C)(=O)=O)c1 ?
Cycloheximide cs: 27.7*; Shiga inhibitor: 80.2*; VACV mCherry inh: -12.2%; VACV Venus inh: -29.6%; MARV entry inh: 41.5%; Lassa entry inh: 5.8%

How did CCc1ccc(-c2cc(C(=O)N/N=C/c3ccccn3)[nH]n2)cc1 do in these assays?
Cycloheximide cs: 22.0; Shiga inhibitor: 29.0; VACV mCherry inh: -16.9%; VACV Venus inh: -14.3%; MARV entry inh: -6.7%[46.1 µM]

How did F[B-](F)(F)c1cnc2ccccc2c1 do in these assays?
VACV mCherry inh: inactive; VACV Venus inh: 0.0%

What do the screens show for `COc1ccc(CC(NC(C)=O)C(=O)NC2CCN(c3nnnn3-c3ccccc3)CC2)cc1OC` (stereo not drawn)?
Cycloheximide cs: -1.2; Shiga inhibitor: -30.2

How did CC(C)(CNC(=O)c1ccc(NS(=O)(=O)c2ccc(Br)cc2)cc1)N1CCOCC1 do in these assays?
VACV mCherry inh: -18.8%; VACV Venus inh: -15.8%; MARV entry inh: 11.2%; Lassa entry inh: -0.7%

How did Cc1ccc(C(=O)OCC(=O)c2c[nH]c3ccccc23)cc1NC(=O)c1ccco1 do in these assays?
Cycloheximide cs: 19.0*; Shiga inhibitor: 45.2; VACV mCherry inh: inconclusive; VACV Venus inh: -25.0%; MARV entry inh: inconclusive; Lassa entry inh: -16.7%

What do the screens show for `O=[N+]([O-])c1ccc2c(c1)nc1n2CCN(c2ccccc2)C1`?
Cycloheximide cs: 37.2*; Shiga inhibitor: 29.0*

What do the screens show for `Cc1ccc(CN2CCOc3ccc(C(C)(O)COc4ccccc4)cc3C2)o1` (stereo not drawn)?
VACV mCherry inh: -8.6%; VACV Venus inh: 7.2%

What do the screens show for `COc1ccc(NC(=O)c2nn(C)c(C(=O)Nc3ccc(OC)cc3)c2[N+](=O)[O-])cc1`?
Cycloheximide cs: -3.8

How did C/C(=N\NC(=O)c1ccc2c(c1)OCO2)c1ccc(C(=O)O)s1 do in these assays?
Cycloheximide cs: 31.2*; Shiga inhibitor: 54.1*; VACV mCherry inh: -23.8%; VACV Venus inh: -11.7%; MARV entry inh: 0.2%[46.1 µM]; Lassa entry inh: -19.2%

How did Cc1ccccc1C(=O)Nc1ccc2nc(SCC(=O)N3CCc4ccccc43)sc2c1 do in these assays?
VACV mCherry inh: -15.1%; VACV Venus inh: -2.7%; MARV entry inh: inconclusive; Lassa entry inh: inconclusive

How did CCn1c(C)cc(/C=C2/SC(=S)N(CC(=O)O)C2=O)c1C do in these assays?
Cycloheximide cs: -4.6; Shiga inhibitor: -12.6

Results for COc1ccc(CN(C)C(=O)c2[nH]c(C)c(C(C)=O)c2C)c(OC)c1OC ?
Cycloheximide cs: -0.3; Shiga inhibitor: -8.4; VACV mCherry inh: inactive; VACV Venus inh: -7.9%; MARV entry inh: -28.1%[46.1 µM]; Lassa entry inh: inconclusive

How did CS(=O)(=O)N(CC(=O)NCc1ccco1)c1cccc([N+](=O)[O-])c1 do in these assays?
Cycloheximide cs: -2.9; Shiga inhibitor: -5.7; VACV mCherry inh: -28.1%; VACV Venus inh: -4.4%

What do the screens show for `Cc1cccc(Cc2cnc(NC(=O)C3=NCCN3)s2)c1`?
Cycloheximide cs: 1.6; Shiga inhibitor: 3.5; VACV mCherry inh: -10.8%; VACV Venus inh: 5.2%; MARV entry inh: inconclusive; Lassa entry inh: 5.7%
